Compound activity: PubChem BioAssay, several laboratories
Only some compounds are listed: those with a hit (about 0.78% of all), similar ones and a draw of the others.
3CLpro inhibitor – SARS-CoV 3CLpro protease inhibition. P0C6X7. recombinant SARS-CoV 3CLpro, quenched FRET peptide cleavage. inhibition, % at 6 µM. 290,000 compounds, 0.14% hits; in the data active = inhibition above about 12%
BJeLR lethal – BJeLR cell viability loss. BJeLR (HRASV12) viability, CellTiter-Glo ATP luminescence, 48 h. AID 1554. inhibition, % (no concentration beside the values). 300,000 compounds, 0.17% hits; in the data active = inhibition above about 50%
PriA SSB inh – inhibitors of Klebsiella pneumoniae PriA binding to SSB C-terminal tail; AlphaScreen SSBct-PriA binding, biotinylated peptide; inhibition, % at 33 µM; 430,000 compounds, 0.6% hits; in the data active = inhibition mostly above about 37%, no sharp cut-off; inactive = mostly below about 20%;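 also: plate controls were negative control peptide for no effect and reference peptide for full effect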
The depositor's hits bear a star.

For COc1ccc(C(=O)c2c3ccccc3[n+]([O-])n2CCC(N)=O)cc1 the results were BJeLR lethal 2.4 and PriA SSB inh 1.8.
CC(C)(C)NC(=O)C(=O)Nc1nc(-c2ccccn2)cs1 was read as PriA SSB inh 101.3*.
CCCNS(=O)(=O)c1ccc(NC(=O)C2CC3C=CC2C3)cc1 (stereo unspecified) was read as PriA SSB inh -4.0.
Screening CC(=O)N1CCc2ccc(NS(=O)(=O)c3cccc(F)c3)cc2C1 returned PriA SSB inh -10.0.
Screening Cc1ccc(NC(=S)N/N=C/c2c(Cl)cccc2Cl)c(C)c1 returned 3CLpro inhibitor 4.3 and BJeLR lethal 53.1*.
Screening Cc1cc(CNC(=O)c2sc(C)nc2C)nc(N2CCCC2)n1 returned PriA SSB inh -12.0.
`O=C(Nc1nc(-c2ccccn2)cs1)[C@@H]1CCCN1S(=O)(=O)c1cccs1` gave PriA SSB inh 91.0*.
Screening COC(=O)C1=C(C)N(Cc2ccccc2)C(=NCc2cccc(C(F)(F)F)c2)N[C@H]1c1cccc(C(F)(F)F)c1 returned PriA SSB inh -10.4.
`COc1ccccc1C(=O)Nc1nc2ccc(S(C)(=O)=O)cc2s1` gave 3CLpro inhibitor -4.1, BJeLR lethal -17.1 and PriA SSB inh -14.6.
For CCOc1nn(CC)cc1C(=O)NCCc1ccc(S(N)(=O)=O)cc1 the results were PriA SSB inh -10.0.
For Cc1ccc(-n2ccnc2N2CCN(C(=O)c3c(F)cccc3Cl)CC2)cc1 the results were PriA SSB inh 62.0*.
Screening Cn1cc(C(=O)N(Cc2cccn2C)C2CC2)nn1 returned PriA SSB inh -2.0.
For NC(=O)c1cc(S(=O)(=O)NCCCc2ccccc2)cs1 the results were 3CLpro inhibitor -0.8, BJeLR lethal -0.1 and PriA SSB inh 48.8*.
CCOC(=O)c1ccc(NC(=O)Nc2ccc(-c3ccc(NC(=O)Nc4ccc(C(=O)OCC)cc4)c(OC)c3)cc2OC)cc1 was read as PriA SSB inh -16.0.
CCCCCCOc1ccc(OC(=O)c2ccncc2)cc1 was read as 3CLpro inhibitor -5.4, BJeLR lethal -3.6 and PriA SSB inh -11.6.
O=[N+]([O-])c1ccccc1/C=C/C=Nn1c(-c2ccco2)n[nH]c1=S was read as PriA SSB inh 10.2.
Screening Cc1cc(C)cc(C(=O)Nc2cccc(-c3cn4ccsc4n3)c2)c1 returned PriA SSB inh 20.0.
`Cc1ccc(NC(=O)Cn2cnc3c(-c4ccccc4)csc3c2=O)c(Cl)c1` gave PriA SSB inh 4.0.
COc1ccc2nc(Nc3ccc4nc(C)sc4c3)sc2c1 was read as PriA SSB inh 16.0.
`CCCNC(=O)C(=O)NCCc1ccc2c(c1)CCCN2CC` gave PriA SSB inh 40.9.
Screening Cc1ccc(C(=O)C=CNc2cccc(O)c2)cc1 returned PriA SSB inh 9.8.
N#Cc1c(N=Cc2cccs2)sc2c1CCCC2 was read as PriA SSB inh 38.0*.
COc1cccc2sc3cc(C#Cc4ccccn4)ccc3c(=O)c12 was read as PriA SSB inh 46.0*.
`O=C(CCl)c1ccc(O)c2ncccc12` gave PriA SSB inh 121.0*.
For Cc1cncn(CCNS(=O)(=O)c2cccs2)c1=O the results were PriA SSB inh -7.0.
`CCc1cc(C)cc(OCCNC(=O)c2ncn[nH]2)c1` gave 3CLpro inhibitor 1.8, BJeLR lethal 3.1 and PriA SSB inh -1.1.
`CCN(c1ccccc1)S(=O)(=O)c1nnc(NC(=O)CC(C)C)s1` gave 3CLpro inhibitor 0.1, BJeLR lethal -2.2 and PriA SSB inh 30.1.
N#Cc1c(-c2ccccc2)nc(SCC(=O)Nc2ccccc2)[nH]c1=O was read as 3CLpro inhibitor -1.3 and PriA SSB inh -21.2.
`Cc1cc(NC(=O)COc2ccccc2F)n(-c2nc3c(cnn3-c3cccc(C)c3C)c(=O)[nH]2)n1` gave PriA SSB inh 43.0*.
`O=C(Nc1ccc(F)cc1)N1CCC(c2nnc(C3CC3)o2)CC1` gave PriA SSB inh 2.0.
For COCCn1cc(NC(=O)Nc2cccc(C)c2C)c2ccccc21 the results were PriA SSB inh 7.0.
Screening CCNc1nc(NCC)nc(C(=O)NN)n1 returned 3CLpro inhibitor -3.1, BJeLR lethal -6.0 and PriA SSB inh 82.8*.
`CC(=NNC(=S)N1CCN(c2ccccn2)CC1)c1nccs1` gave PriA SSB inh 92.0*.
Screening O=C(NCc1cccnc1)c1ccc(S(=O)(=O)N2CCCCC2)cc1 returned 3CLpro inhibitor -2.8, BJeLR lethal 2.8 and PriA SSB inh -10.9.
`O=C(O)c1ccc(C2CCCC2)cn1` gave PriA SSB inh 100.3*.
Cc1ccc(-n2ccnc2N2CCN(C(=O)c3c(F)cccc3F)CC2)cc1 was read as PriA SSB inh 78.1*.
Screening O=C(Nc1nnc(-c2ccco2)o1)c1cc(Cl)sc1Cl returned PriA SSB inh -13.0.
`Cc1ccc(C(=O)c2c3ccc(C(F)(F)F)cc3[n+]([O-])n2CCCC(N)=O)cc1` gave BJeLR lethal 3.4 and PriA SSB inh -0.9.
For CCOc1ccc(NC(=O)n2ncc3c(C)cccc32)cc1 the results were 3CLpro inhibitor -0.1, BJeLR lethal 9.9 and PriA SSB inh 2.0.
CCCCN1C(=O)/C(=C/C=C2\Oc3ccccc3N2CC)SC1=S was read as 3CLpro inhibitor 2.2, BJeLR lethal -3.0 and PriA SSB inh -3.5.
Screening CC1CCN(C2=C(NS(=O)(=O)c3ccc(Cl)cc3)C(=O)c3ccccc3C2=O)CC1 returned 3CLpro inhibitor 4.5, BJeLR lethal 13.5 and PriA SSB inh -12.4.
Screening COc1ccc(NC(=O)CN2CCC(C(=O)Nc3cccc(NC(C)=O)c3)CC2)c(OC)c1 returned PriA SSB inh -1.0.
Screening COc1ccc(C(=O)CSc2cc(C)nc3c(-c4ccccc4)cnn23)cc1OC returned PriA SSB inh -5.0.
For O=C(CCCCCCCCCCC(=O)NCc1cccnc1)NCc1cccnc1 the results were 3CLpro inhibitor -2.6, BJeLR lethal 74.3* and PriA SSB inh -9.5.
`O=C(Cc1csc(NC(=O)Nc2cccc(Cl)c2)n1)NCCc1c[nH]c2ccccc12` gave PriA SSB inh -5.0.
Screening CN1C[C@@H](NC(=O)Nc2cccs2)CC1=O returned PriA SSB inh -13.0.
O=C(Cc1cc(-c2cccs2)on1)Nc1ccc(F)cc1F was read as PriA SSB inh -9.0.
For Cc1cccc(CC(=O)Nc2cc(C)nn2-c2nc(C)cc(=O)[nH]2)c1 the results were PriA SSB inh 51.0*.
For CCOc1cc(N)ncn1 the results were PriA SSB inh 2.0.
COc1ccc(Oc2nc(-c3ccccn3)ncc2OC)cc1 was read as 3CLpro inhibitor -7.2, BJeLR lethal 1.7 and PriA SSB inh 28.0.
Screening CCOC(=O)N1CCN(C(=O)c2cc(C)no2)CC1 returned BJeLR lethal -1.2 and PriA SSB inh 98.2*.
Screening O=C1ON=C(c2ccccc2)/C1=C\c1ccco1 returned 3CLpro inhibitor 1.8, BJeLR lethal 0.7 and PriA SSB inh -4.8.
`Cc1ccc(C)c(-c2nnc(NC(=O)c3ccccc3Cl)o2)c1` gave PriA SSB inh -6.0.
